This is an account of results in PubChem BioAssay AID651949 (Broad Institute, 2012).

Entries with a potency or affinity are not part of this list. The source made the active and inactive calls.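 The calls were made as follows: active = compounds lowering cell ATP signal whose fitted half-maximal concentration is at most twice the top tested dose; inconclusive = flat curve with 30 to 70% signal loss, or poor fit; inactive = the rest.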

This test is described as follows: HEK293T cell cytotoxicity, dose response, cytotoxicity control, CellTiter-Glo luminescence, dry powder, set 6 (AID 651949). For orientation: ATP-based viability assays read luminescence as a measure of living cells.

Consider `c1ccc(CSc2nnc(-c3ccccc3)o2)cc1`, for which the compound was called inactive.

In the case of `Clc1ccc(-c2nnc(SCc3ccccc3)o2)cc1`, the result was inactive.
